Shiga inhibitor: Shiga toxin inhibition; Vero cells, Shiga toxin protein synthesis inhibition reporter; inhibition, % at 38.7 µM; hit rate 9.2% among 290,000; AID 2315; in the data active means inhibition mostly above about 28%, no sharp cut-off; inactive means mostly below about 43%; further: 0% is about no effect
RE007 growth inh: less growth of the S. pombe RE007 Vpr strain; S. pombe RE007 Vpr strain, BacTiter-Glo ATP luminescence, 24 h; Potency, µM (top dose mostly 92.2 µM), for inactives: at the highest dose activity change, negative = less growth, actives largely listed as inhibitors; hit rate 0.21% among 360,000; AID 651644; active means well fitted falling curve with a large enough effect; inconclusive means small, poorly fitted or top-dose-only effect; inactive means no such curve, though single readings can be large or run the other way; further: potency means the concentration at half of the fitted maximal effect; on the % scale 0 is the no-effect control and ±100 the full control effect; nearly all actives have a fitted effect of over 50% in size
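Fission yeast strain RE007, carrying one chromosomally integrated HIV-1 vpr copy, was seeded at OD 0.01 in PMG+AL medium with 23 nL pinned compound. After 24 h at 30 °C and 99% humidity, viability was read by BacTiter-Glo luminescence.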
CHX counter: counter-screen for Shiga toxin inhibitors: cycloheximide protein synthesis inhibition; cell reporter, cycloheximide protein synthesis inhibition counterscreen; max response, %; hit rate 12% among 300,000; AID 2314; in the data active means max response mostly above about 13%, no sharp cut-off; inactive means mostly below about 14%; further: read at 38.3 µM for the half of the compounds with a filed dose; 0% is about no effect
TbPYK inhibitor: blocks Trypanosoma brucei pyruvate kinase. TbPYK enzyme, Kinase-Glo Plus ATP luminescence, 45 min. Potency, µM (highest dose often 76.8 µM), without a hit: at the top dose activity, negative = inhibition, hits mostly inhibitors. hit rate 0.12% among 410,000; further: potency means the concentration at half of the fitted maximal effect; on the % scale 0 is the no-effect control and ±100 the full control effect; nearly all actives have a fitted effect of over 50% in size
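Quantitative HTS: titrated library compounds versus trypanosomal pyruvate kinase in TEA buffer (pH 7.2) containing KCl, MgCl2, BSA and Tween-20. Reactions were initiated with ADP, 130 uM final. Kinase-Glo Plus luminescence was read after 45 min at RT.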
LmPK inh: blocks Leishmania mexicana pyruvate kinase activity. Q27686. purified LmPK, Kinase-Glo ATP luminescence, 1 h. Potency, µM (titrated, usually from 57.5 µM), for the others: at the highest dose activity change, negative = inhibition, usual class: inhibitors. hit rate 0.37% among 290,000; further: potency means the concentration at half of the fitted maximal effect; on the % scale 0 is the no-effect control and ±100 the full control effect
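Screened at intermediate enzyme activity to detect both inhibitors and activators: LmPK at 0.1 nM, with a 0.5 nM enzyme column as activation reference. PEP 0.5 mM, ADP 0.1 mM; ATP detected by luminescence after 1 h.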
Giardia FBPA inh: inhibitors of Giardia lamblia fructose-1,6-bisphosphate aldolase | purified Giardia FBPA | hit rate 0.71% among 290,000 | Potency, µM (doses to about 59.6 µM), for the others: top-dose activity, negative = inhibition, most hits filed as inhibitors | AID 2451; further: potency means the concentration at half of the fitted maximal effect; on the % scale 0 is the no-effect control and ±100 the full control effect; nearly all actives have a fitted effect of over 55% in size
Target sequence (A8B2U2 whole entry, looked up): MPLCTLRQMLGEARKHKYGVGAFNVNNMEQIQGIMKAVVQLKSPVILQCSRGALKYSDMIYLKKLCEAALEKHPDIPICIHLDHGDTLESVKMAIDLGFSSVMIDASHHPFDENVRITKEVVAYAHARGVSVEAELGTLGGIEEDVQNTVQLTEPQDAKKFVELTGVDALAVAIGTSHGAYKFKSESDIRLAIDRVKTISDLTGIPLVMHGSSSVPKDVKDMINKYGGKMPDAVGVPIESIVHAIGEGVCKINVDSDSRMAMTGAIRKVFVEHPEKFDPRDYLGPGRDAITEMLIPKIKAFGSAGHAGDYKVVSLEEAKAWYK
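Giardia FBPA (40 nM reagent) was preincubated 10 min at RT with compound (up to 57.5 uM final), then substrate plus GAPDH/TPI/NAD/arsenate coupling system with diaphorase/resazurin was added; resorufin fluorescence (525/598 nm) was read after 20 min.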
* = called active by the depositor; ? = inconclusive; . = no result given; ! = repeats disagree; [ ] = another dose, or the depositor's remark. This is one part of a sample in which hits are shown more often than they occur. Unless noted, the call rests on the fitted dose curve; in most records, active means well fitted curve in the direction sought with a large enough effect; inconclusive means small, poorly fitted or top-dose-only effect, or another doubt; inactive means no such curve, though single readings can be large; an effect the other way counts as inactive or inconclusive.

SMILES | Shiga inhibitor | RE007 growth inh | CHX counter | TbPYK inhibitor | LmPK inh | Giardia FBPA inh
Cc1cccc(NC(=O)[C@@H](NC(=O)[C@@H]2Cc3ccccc3CN2)C(C)C)c1 | 10 | -11% | 5 | 12% | 9% | -26%
CO[C@@H]1COC(=O)C/C=C\[C@@H](C)[C@H](OC)COC(=O)[C@H](COCc2ccccc2)NC(=O)C/C=C\[C@H]1C | . | . | . | . | . | 0%[12.9 µM]
NC(=O)c1cc2ccncc2c2ccccc12 | -1 | . | -1 | -5% | -4% | 3%
CCc1ccc(NC(=O)c2cccnc2)cc1 | 73* | -2% | 32* | -1% | -9% | -3%
CCOc1ccc(C2C(C(=O)c3ccco3)=C(O)C(=O)N2CCN2CCOCC2)cc1 (configuration not stated) | 54* | 2% | 26* | -7% | -11% | ?
Cc1c(CC(=O)NCC(C)C)c(=O)oc2cc3c(cc12)CCC(C)(C)O3 | 41* | 13% | 23* | -6% | -6% | 7%
COc1ccc(NC(=O)c2cc(C3CCCCN3S(C)(=O)=O)on2)c(C)c1 (configuration not stated) | . | 1% | . | 1% | . | .
O=C(O)/C=C/C(=O)Nc1cccnc1 | -10 | 0% | -1 | -2% | 1% | -3%
Cc1ccccc1/C=C/C12NC(=O)CN1c1ccccc1C2(C)C (configuration not stated) | 63 | -1% | 24* | -5% | 2% | -5%
Nc1nnnn1/N=C/c1cccc(O)c1 | 7 | -3% | 6 | 0% | -2% | 1%
Cc1ccccc1/C=N/NC(=O)CSc1nc2ccccc2o1 | 93* | -7% | 24* | -2% | 6% | -12%
c1ccc(Sc2ncnc3ccccc23)cc1 | 36 | -22% | 12* | 2% | -5% | 0%
N#Cc1cccc(-c2csc(C(O)c3ccco3)n2)c1 (configuration not stated) | . | 36% | . | 0% | . | .
Cc1nc(C)c(C(=O)Nc2ccc(Oc3ccccc3)cc2)o1 | 25* | 15% | 26* | -11% | -9% | -3%
COc1cccc(-c2noc(C3CCCN(C(=O)c4ccc(F)cc4F)C3)n2)c1 (configuration not stated) | 31 | 0% | 1 | 2% | -1% | -5%
CC(C)=CCCC(C)NC(=O)NC1CCCCC1 (configuration not stated) | 38 | -13% | 23* | -6% | 0% | -8%
CN(C)CCCN(C(=O)c1ccc2c(c1)OCCO2)c1nc2ccc(Cl)cc2s1 | 36 | . | 15* | . | -3% | .
CCN1CCN(c2ccc(NC(=O)c3cccc(F)c3)cc2Cl)CC1 | 97* | -15% | 18* | 2% | -1% | -4%
O=C1CC(SCc2nc3ccccc3[nH]2)C(=O)N1c1ccc(F)c(Cl)c1 (configuration not stated) | -6 | -5%[3.69 µM] | -3 | . | 5% | -3%
Cc1cc(F)ccc1NCC(=O)Nc1ccccc1Br | 116* | -14% | 26* | -8% | 2% | ?
CC(=O)c1cccc(NC(=O)c2cc(-c3ccc(F)cc3)on2)c1 | -5 | 8% | -1 | 1% | 0% | -1%
OCCN1CCN(Cc2cc(Cl)c3cccnc3c2O)CC1 | -12 | -4% | -3 | -7% | 3% | ?
Cc1ccc(OCc2cnc(Cl)s2)c(C)c1 | 146* | -2% | 36* | 4% | -1% | 12%
Cc1cc2nnc(SCc3ccc4c(c3)OCO4)n2c2ccccc12 | . | -1% | . | -5% | . | .
CCC(=O)Oc1ccc(NC(=O)c2ccc(S(=O)(=O)N3CCCC3)cc2)cc1 | . | 3% | . | -4% | . | .
CC1CCCCC1NC(=O)CN1CCC(NC(=O)C(C)(C)C)CC1 (configuration not stated) | . | -6% | . | 6% | . | .
COc1ccccc1CNc1nc(=S)[nH]c2cc(OC)c(OC)cc12 | 48* | -3% | 23* | 1% | 0% | 4%
COc1ccc(C(=O)Oc2c(CN3CCOCC3)cc(Cl)c3cccnc23)cc1 | -16 | -24% | 6 | 5% | 1% | 10%

Source: PubChem BioAssay (National Center for Advancing Translational Sciences (NCATS))
